# Experimental data as given in PubChem BioAssay (NCATS).
# Inconclusive results are not listed. A call without a number means that no potency is given here. Unmarked numbers belong to inactive results. Activity calls are given as the source filed them. Unless noted, the call rests on the fitted dose curve.
# Experiments:
# [1] = qHTS for Inhibitors of the Functional Ribonucleoprotein Complex (vRNP) of Lassa (LASV) Arenavirus: LASV Primary Screen - GLuc reporter signal (AID 1347082; calls by dose curve; tested in HEK293 reporter line; further: nearly all actives have a fitted effect of over 60% in size)
# [2] = qHTS for Inhibitors of the Functional Ribonucleoprotein Complex (vRNP) of Lassa (LASV) Arenavirus: Viability assay - alamar blue signal for LASV Primary Screen (AID 1347083; calls by dose curve; tested in HEK293 reporter line; further: nearly all actives have a fitted effect of over 80% in size)
# [3] = qHTS for Inhibitors of the Functional Ribonucleoprotein Complex (vRNP) of Lymphocytic Choriomeningitis Arenaviruses (LCMV): Viability assay - alamar blue signal for LCMV Primary Screen (AID 1347085; calls by dose curve; tested in HEK293 reporter line; further: nearly all actives have a fitted effect of over 80% in size)
# [4] = molecular target: Nucleoprotein (Lymphocytic choriomeningitis virus (strain Armstrong)) (UniProt P09992); assay: qHTS for Inhibitors of the Functional Ribonucleoprotein Complex (vRNP) of Lymphocytic Choriomeningitis Arenaviruses (LCMV): LCMV Primary Screen - GLuc reporter signal (AID 1347086); further: nearly all actives have a fitted effect of over 70% in size
# Potency means the concentration at half of the fitted maximal effect.
# Chain of Nucleoprotein (Lymphocytic choriomeningitis virus (strain Armstrong)) (P09992 whole entry, looked up): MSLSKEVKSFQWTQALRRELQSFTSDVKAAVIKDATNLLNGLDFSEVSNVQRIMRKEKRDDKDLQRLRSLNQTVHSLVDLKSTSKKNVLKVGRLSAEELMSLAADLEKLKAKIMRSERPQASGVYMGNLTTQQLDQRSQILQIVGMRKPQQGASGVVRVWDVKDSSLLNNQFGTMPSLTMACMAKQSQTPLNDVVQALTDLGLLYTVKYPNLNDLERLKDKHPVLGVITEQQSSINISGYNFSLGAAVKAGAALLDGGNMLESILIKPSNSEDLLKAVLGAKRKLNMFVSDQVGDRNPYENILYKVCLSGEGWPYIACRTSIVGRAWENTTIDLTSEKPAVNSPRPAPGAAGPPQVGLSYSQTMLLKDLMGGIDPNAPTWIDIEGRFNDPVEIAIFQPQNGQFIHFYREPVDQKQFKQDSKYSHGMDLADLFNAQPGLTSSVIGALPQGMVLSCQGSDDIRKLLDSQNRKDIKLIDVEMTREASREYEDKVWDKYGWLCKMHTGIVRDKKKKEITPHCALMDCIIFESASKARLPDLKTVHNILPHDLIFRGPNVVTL
Structure (SMILES),Potency [1],Potency [2],Potency [3],Potency [4]
OC1O[C@H](c2ccc3c(c2)OCO3)[C@H]2CO[C@H](c3ccc4c(c3)OCO4)[C@@H]12 (stereo not given in full),inactive,inactive,inactive,inactive
N#CC(=C1Nc2ccccc2S1)c1ccnc(OCc2ccc(CN3CCOCC3)cc2)n1,7.69 µM (active),4.32 µM (active),1.93 µM (active),1.72 µM (active)
COc1ccc(/C=C/C(=O)c2c(OC)cc(O)cc2OC)cc1,inactive,inactive,inactive,inactive
COc1ccc(CCC(=O)O)cc1,inactive,inactive,inactive,inactive
Cc1cc(O)c2c(c1O)C(=O)C(O)=C(O)C2=O,inactive,inactive,inactive,inactive
O=C[C@H](O)[C@@H](O)[C@H](O[C@H]1O[C@H](CO)[C@@H](O[C@H]2O[C@H](CO)[C@@H](O)[C@H](O)[C@H]2O)[C@H](O)[C@H]1O)[C@H](O)CO,inactive,inactive,inactive,inactive
CCCCCCCCOS(=O)(=O)O,inactive,inactive,inactive,inactive
CCC(C)c1nccnc1OC (stereo not given),inactive,inactive,inactive,inactive
COc1ccc(C(=O)OCCc2ccc(O)cc2)cc1,inactive,inactive,inactive,inactive
Cn1c(N2CCCCS2(=O)=O)nc(C(=O)NCc2ccc(F)cc2)c(O)c1=O,inactive,inactive,inactive,inactive
C[C@]12CCC3C(C[C@@H](O)[C@H]4C[C@@H](O)CC[C@]34C)C1CC[C@@H]2O (stereo not given in full),inactive,inactive,inactive,inactive
CC(=O)Nc1nc(C)c(-c2ccc(Cl)c(S(=O)(=O)NCCO)c2)s1,2.43 µM (active),1.37 µM (active),0.685 µM (active),0.544 µM (active)
Cc1ncsc1CCO,inactive,inactive,inactive,inactive
O=CC(O)C1OC(=O)C(O)C1O (stereo not given),inactive,inactive,inactive,inactive
Cc1cccc2c1CC[C@H](CN1CCC(c3c(Cl)cccc3Cl)CC1)C[C@@H]2O,inactive,inactive,inactive,inactive
COc1cc2oc(=O)ccc2cc1O,inactive,inactive,inactive,inactive
O[C@@H]1COC2[C@@H](O)CO[C@@H]21 (stereo not given in full),inactive,inactive,inactive,inactive
O=C(C=CC=Cc1ccc2c(c1)OCO2)N1CCCCC1,inactive,inactive,inactive,inactive
CC(C)(O)CC[C@H](OC(=O)c1ccccc1)[C@](C)(O)[C@H]1CC[C@@]2(O)C3=CC(=O)[C@@H]4C[C@@H](O)[C@H](O)C[C@]4(C)C3CC[C@]12C (stereo not given in full),inactive,inactive,inactive,inactive
COc1c(C)c2c(c(O)c1CC=C(C)CCC(=O)OCCN1CCOCC1)C(=O)OC2,6.11 µM (active),6.85 µM (active),12.2 µM (active),6.11 µM (active)

Structure (SMILES),Potency [1],Potency [2],Potency [3],Potency [4]
c1cnc2c(-c3nccc4c3[nH]c3ccccc34)cccc2c1,inactive,inactive,inactive,inactive
CC(=O)Oc1ccc2c(=O)c(-c3ccccc3)c(C)oc2c1,inactive,inactive,inactive,inactive
C/C=C(/C)C(=O)OC(C)(C)[C@@H]1Cc2c(ccc3ccc(=O)oc23)O1,inactive,inactive,inactive,inactive
COc1ccc2c(c1)C(=O)CC(c1ccc(OC)c(OC)c1)O2 (stereo not given),inactive,inactive,inactive,inactive
CN1C2CCC1CC(OC(=O)c1cccc(O)c1)C2 (stereo not given),inactive,inactive,inactive,inactive
COc1c2c(cc3oc(CO[C@@H]4O[C@H](CO)[C@@H](O)[C@H](O)[C@H]4O)cc(=O)c13)O[C@H](C(C)(C)O)C2,inactive,inactive,inactive,inactive
NC(=O)c1ncn([C@@H]2O[C@H](CO)[C@@H](O)[C@@H]2O)c1O,inactive,inactive,inactive,inactive
O=C(O)c1cc(N(Cc2ccccc2O)Cc2ccccc2O)ccc1O,inactive,inactive,inactive,inactive
Cc1cc(CS(=O)(=O)c2ccccc2)cc(OCc2ccc(CN3CCC[C@H]3CO)cc2)c1,inactive,inactive,inactive,inactive
NCCCCCN,inactive,inactive,inactive,inactive
C=C(C)[C@@H]1CCC2=CC(=O)C[C@@H](C)[C@]2(C)C1,inactive,inactive,inactive,inactive
CCCCCc1c2c(cc(O)c1C(=O)O)OC(=O)c1cc(C(=O)CCCC)c(OC)cc1O2,inactive,inactive,inactive,inactive
COc1cc2c(cc1O)C(Cc1ccc(O)cc1)NCC2 (stereo not given),inactive,inactive,inactive,inactive
C[C@@H]1C(=O)O[C@@H]2CC34[C@H]5C[C@@H](C(C)(C)C)C36[C@H](OC(=O)[C@@H]6O)OC4(C(=O)O5)[C@@]12O (stereo not given in full),inactive,inactive,inactive,inactive
CO[C@H]1[C@@H](OC)CC(OC2OC(CO)C(O)C(O)C2O)/C(=C\C#N)[C@@H]1O (stereo not given in full),inactive,inactive,inactive,inactive
CC1C(=O)OC2CCN3CC=C(COC(=O)C(C)(O)C1(C)O)C23 (stereo not given),inactive,inactive,inactive,inactive
C=C(C)C(O)CC/C(C)=C/Cc1c(O)ccc(C(=O)/C=C/c2ccc(O)cc2)c1O (stereo not given),inactive,inactive,inactive,inactive
O=C(O)C=Cc1ccc(Cn2ccnc2)cc1,inactive,inactive,inactive,inactive
O=C1O[C@@H](c2ccc(O)cc2)Cc2cccc(O)c21,inactive,inactive,inactive,inactive
CC(=O)C1CCC2C3CCC4=CC(=O)C=CC4(C)C3CCC12C (stereo not given),inactive,inactive,inactive,inactive

Structure (SMILES),Potency [1],Potency [2],Potency [3],Potency [4]
COc1ccc(-c2coc3cc(OC(C)=O)c(OC)cc3c2=O)cc1,inactive,inactive,inactive,inactive
CCOC(=O)c1c(C)nc(C)c(C(=O)OCC)c1-c1ccccc1,inactive,inactive,inactive,inactive
CC1(C)C[C@@H](O)[C@]2(C)CC[C@]3(C)C(=CCC4[C@@]5(C)CC[C@H](O)[C@](C)(CO)C5CC[C@]43C)[C@@H]2C1 (stereo not given in full),inactive,inactive,inactive,inactive
c1coc(Cn2cccc2)c1,inactive,inactive,inactive,inactive
CC1(C)O[C@@H]2C[C@@H]3[C@H]4C[C@@H](F)C5=CC(=O)C=C[C@]5(C)[C@@]4(F)[C@@H](O)C[C@]3(C)[C@]2(C(=O)CO)O1,inactive,inactive,inactive,inactive
CC1=CCC(C(C)C)C=C1 (stereo not given),inactive,inactive,inactive,inactive
COc1ccc(-c2cnc(-c3cccnc3)o2)cc1,inactive,inactive,inactive,inactive
COC1=C(C)C(O)=C(C(=O)/C=C/c2ccccc2)C(=O)C1(C)C,inactive,inactive,inactive,inactive
CCCCCCCCCCCCCCCCCCCCCCCCCCCCCC,inactive,inactive,inactive,inactive
CCCCCCC[C@@H](C/C=C/CCC(=O)O)OC,inactive,inactive,inactive,inactive
Cn1c2ccccc2c(=O)c2c(O)cccc21,inactive,inactive,inactive,inactive
COc1c2n(C)ccc3c-2n(c(=O)c1=O)c1ccccc31,inactive,inactive,inactive,inactive
CC1=CCC(O)(C(C)C)CC1 (stereo not given),inactive,inactive,inactive,inactive
CC[C@@H]1C=C(C)C[C@H](C)C[C@H](OC)[C@H]2O[C@@](O)(C(=O)C(=O)N3CCCC[C@@H]3C(=O)O[C@H](C(C)=C[C@@H]3CC[C@H](Cl)[C@H](OC)C3)[C@H](C)[C@@H](O)CC1=O)[C@H](C)C[C@H]2OC,inactive,inactive,inactive,inactive
CCC(CC)C(=O)O,inactive,inactive,inactive,inactive
CC1(C)Oc2ccc3ccc(=O)oc3c2C[C@H]1O[C@@H]1O[C@H](CO)[C@@H](O)[C@H](O)[C@H]1O,inactive,inactive,inactive,inactive
CC1(C)C[C@H]2C3=CCC4[C@@]5(C)CC[C@H](O)[C@](C)(CO)C5CC[C@@]4(C)[C@]3(C)C[C@H]3O[C@@H]1[C@H](O)[C@]32CO (stereo not given in full),inactive,inactive,inactive,inactive
CC/C=C\CCOC(=O)CCCCC,inactive,inactive,inactive,inactive
CC(C)=CCCC(C)CCOC=O (stereo not given),inactive,inactive,inactive,inactive
COc1ccc(COC(C)=O)cc1,inactive,inactive,inactive,inactive
